# Most compounds without a hit are left out; they make up all but 1.7% or so of the library.
# FGF22 binding: shifts melting point of recombinant human FGF22; AID 651658; actives 1.5% (n = 340,000); recombinant FGF22 thermal shift, SYPRO orange fluorescence; percent of sucrose octasulfate shift, DMSO zero; activity (Tm shift, normalised), % at 9.99 µM;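 active = mean Tm shift, scaled 0 neutral to 100 positive control, at about 1.3% or above, every replicate too, limit read from the data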
# Target sequence (Q9HCT0 whole entry, looked up): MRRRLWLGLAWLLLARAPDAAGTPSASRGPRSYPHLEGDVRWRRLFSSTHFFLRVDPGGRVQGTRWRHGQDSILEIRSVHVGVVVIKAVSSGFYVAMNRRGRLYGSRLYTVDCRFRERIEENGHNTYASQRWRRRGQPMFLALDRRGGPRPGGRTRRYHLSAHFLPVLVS
# Vif inh: blocks HIV Vif function. HEK293T cells, Vif self-association by quenched fluorescence, imaging, 24 h. inhibition, % at 7.49 µM. actives 0.35% (n = 340,000); in the data active = inhibition above about 50%, passing the limit was not always enough
# F508del corr: correctors of CFTR F508del function in bronchial epithelial cells. CFBE cells, YFP halide quenching; stimulated with forskolin plus potentiator P3; % fluorescence drop versus neutral controls. activity (quench increase), % at 7.58 µM. actives 0.36% (n = 350,000);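 active = mean added fluorescence quench of at least 8% versus neutral control, with both replicates also reaching 8%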;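 note: cells transiently co-express mutant CFTR-F508del with the halide-sensitive YFP; corrector assay measuring rescue of mutant channel to the surface after 24 h compound exposure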
# * = called active by the depositor; · = no result shown.
SMILES,FGF22 binding,Vif inh,F508del corr
CC(C)CCNC(=O)COc1cccc2c1OC(C)(C)C2,43.1*,-4.2,-1.9
COC(=O)c1ccc(N)c(CS(=O)(=O)c2ccc(Cl)cc2)c1,-0.1,-13.9,2.6
COc1ccc(NC(=O)Nc2ccc3c(c2)CC(=O)N([C@@H](C)CO)C[C@@H](C)[C@H](CN(C)C(=O)Nc2ccc(C(F)(F)F)cc2)O3)cc1,-0.2,·,1.5
O=C(Cc1ccc(-c2ccccc2)cc1)NCc1ccccc1,·,53.7*,·
Cn1nnnc1Sc1ncnc2scc(-c3ccc(F)cc3)c12,·,52.3*,·
Cc1ccc2nc(NNC(=O)c3ccc(S(=O)(=O)N4CCc5ccccc5C4)cc3)sc2c1,0.0,7.6,8.3*
Cc1ccc(-n2nnc3c(=O)n(CC(=O)OCc4ccccc4)cnc32)cc1,-0.1,75.4*,-0.5
C[C@H]1CN([C@@H](C)CO)S(=O)(=O)c2ccc(-c3cccnc3)cc2O[C@H]1CN(C)C(=O)CN(C)C,-0.2,·,0.0
CCCC(=O)Nc1ccc2c(c1)C(=O)N(C)C[C@H](OC)[C@H](C)CN(C)[C@H](C)CO2,-0.2,·,2.6
CCCCC(=O)NCc1ccc2c(c1)cc(C)n2C,·,67.7*,·
COc1cc(NC(=O)c2cccc3c2C(=O)N(Cc2cccnc2)C3)cc(OC)c1OC,-0.1,·,4.7
CC12CCC3c4ccccc4CCC3(CO1)C2 (stereo not drawn),43.0*,2.2,-3.4
Cc1ccccc1OCC(=O)NNC=O,43.0*,11.3,-3.4
CCCNC(=O)N(C)C[C@@H]1Oc2cc(C#CC3CC3)ccc2S(=O)(=O)N([C@H](C)CO)C[C@@H]1C,0.2,·,-4.3
Cc1ccc(/C=C2\SC(N3CCCC3)=NC2=O)cc1,-0.1,·,·
COc1ccc(N(C)S(=O)(=O)c2ccc(Cl)c(C(=O)NCCc3ccc(Cl)cc3)c2)cc1,43.4*,-9.5,0.7
COc1ccc(-c2cc(C(=O)NCc3ccc(F)cc3)[nH]n2)c(C)c1,0.1,12.8,1.8
CCCN1CCN(C(=O)c2ccc3nc(CC)c(CC)nc3c2)CC1,-0.1,-9.7,0.8
Cc1ccc(C(=O)Nc2cccc(C(F)(F)F)c2)cc1NC(=O)c1nccn1C,0.2,-14.5,-2.9
Oc1ccccc1N=N/C(=N/Nc1ccccc1O)c1ccccc1,0.1,-3.9,0.6
COc1ccc(OC)c(/C(O)=C/C(=O)C(=O)Nc2cc(C)cc(C)c2)c1,·,5.8,·
O=C1CN(S(=O)(=O)c2cc(Br)ccc2Br)CCN1,-0.1,5.1,2.1
CC(=O)CC1c2cc(F)ccc2C=C(c2ccsc2)N1c1ccc(C#Cc2cncn2C)cc1 (stereo not drawn),1.8*,·,-0.2
CCOC(=O)C1=CC[C@@H](c2ccccc2)[C@@H]1C(=O)c1ccc(OC)cc1,0.1,·,1.1
CC(CN)(NS(=O)(=O)c1ccccc1)c1ccccc1 (stereo not drawn),-0.3,66.3*,·
SMILES,FGF22 binding,Vif inh,F508del corr
COc1ccccc1OCC(=O)Nc1ccc(S(=O)(=O)N2CCCC2)cc1,-0.1,76.0*,2.2
O=C(O)c1ccc(Cn2cc(C(F)(F)F)ccc2=O)cc1,43.1*,-16.0,-3.4
COc1ccc(C2=Nn3c(nnc3-c3ccccc3C(F)(F)F)SC2)cc1OC1CCOC1 (stereo not drawn),0.1,2.1,7.1
C[C@H]1CN([C@@H](C)CO)C(=O)c2cc(NS(=O)(=O)c3ccc(Cl)cc3)ccc2O[C@@H]1CN(C)Cc1ccc(C(F)(F)F)cc1,·,·,3.2
C[C@H](CO)N1C[C@H](C)[C@@H](CN(C)S(=O)(=O)c2cn(C)cn2)Oc2ccc(NC(=O)CCN3CCOCC3)cc2CC1=O,0.7,·,-1.3
O=C(Nc1ccccc1Cl)N1[C@@H](CO)[C@@H]2c3ccccc3NC[C@@H]21,-0.1,·,-1.5
Cc1ccc(C)c(OCC(=O)Nc2ccc3c(c2)OCO3)c1,0.1,-5.8,1.8
Cc1ccc(S(=O)(=O)N(C)C[C@H]2Oc3c(NC(=O)c4ccncc4)cccc3C(=O)N([C@H](C)CO)C[C@@H]2C)cc1,-0.2,·,-2.9
CCn1cc(CN2N=C(C)CC2c2ccccc2)c(C)n1 (stereo not drawn),44.0*,3.8,-1.7
O=C(Nc1ccccc1)c1cc([N+](=O)[O-])ccc1N1CCCCC1,-0.3,-5.0,1.2
COc1ccc(NS(=O)(=O)c2cc(-c3cnc(C4CC4)o3)ccc2C)cc1,0.1,-14.8,5.2
CCCC(=O)Nc1ccc2c(c1)OC[C@@H](C)N(Cc1ccc(F)cc1)C[C@H](C)[C@@H](OC)CN(C)C2=O,-0.2,·,0.9
CCCNC(=O)C[C@@H]1CC[C@@H]2[C@@H](COc3ccc(NC(=O)Nc4ccccc4F)cc3C(=O)N2C)O1,-0.6,·,-3.5
C[C@H]1CN([C@@H](C)CO)S(=O)(=O)c2ccc(Br)cc2O[C@@H]1CN(C)C,-0.1,·,-2.5
C#CCN1CCc2onc(-c3ccccc3OC)c2C1=O,43.2*,-6.6,-0.8
C[C@@H]1CN([C@@H](C)CO)C(=O)c2cc(NS(C)(=O)=O)ccc2O[C@@H](C)CCCCO[C@@H]1CN(C)C(=O)Nc1ccc(F)cc1,-0.1,·,-0.7
CCNC(=O)C[C@@H]1CC[C@@H]2[C@H](COC[C@H](O)CN2C(=O)C2CC2)O1,-0.4,·,-1.0
CC(=O)N(C)C[C@@H]1Oc2cc(-c3cccc(F)c3)ccc2S(=O)(=O)N([C@H](C)CO)C[C@@H]1C,-0.1,·,3.1
Cc1ccnc(N2C(=O)c3cccc4c([N+](=O)[O-])ccc(c34)C2=O)c1,0.1,18.8,22.6*
O=c1oc2ccc(Cl)cc2nc1/C=C(\O)c1cccs1,-0.2,-10.6,-1.7
COc1ccc(OC)c(/C(O)=C/C(=O)C(=O)Nc2cc(C)ccc2OC)c1,·,61.0*,·
COc1ccc(-c2cc(C(=O)Nc3ccc4c(c3)OCO4)no2)cc1,-0.4,53.2*,0.6
O=C(COc1ccc(Cl)cc1)NCc1nnc(SCC(=O)N2CCCCC2)o1,·,-2.7,·
C[C@H](CO)N1C[C@H](C)[C@H](CN(C)Cc2ccccn2)Oc2ncc(-c3cccc(F)c3)cc2C1=O,-0.4,·,-0.4
COc1ccccc1S(=O)(=O)N[C@H]1CC[C@H](CCNC(=O)C2CCCC2)O[C@H]1CO,-0.7,·,3.2
SMILES,FGF22 binding,Vif inh,F508del corr
CN1CCN(C(=O)C[C@H]2CC[C@@H](NC(=O)Cc3ccccn3)[C@H](CO)O2)CC1,0.2,·,-1.2
O=C(NCCN1CCNCC1)c1ccccc1O,-0.1,61.7*,-0.5
Cc1ccc(-c2cc(C(=O)Nc3c(C)n(C)n(-c4ccccc4)c3=O)c3ccccc3n2)cc1,43.1*,-4.3,-2.8
CCOC(=O)/C=C(\C)N1N=C(c2ccccc2)CC1c1ccccc1 (stereo not drawn),43.2*,2.8,-2.7
COc1ccc(CC(=O)Nc2ccc(S(=O)(=O)Nc3nc(C)cc(C)n3)cc2)cc1,·,-7.3,·
Cc1noc(C)c1S(=O)(=O)N(C)C[C@H]1OCCCC[C@H](C)Oc2ccc(NC(=O)C3CCCCC3)cc2C(=O)N([C@@H](C)CO)C[C@H]1C,-0.4,·,-1.7
CCCNC(=O)C[C@H]1CC[C@@H]2[C@H](COc3ccc(NC(=O)C4CCOCC4)cc3C(=O)N2C)O1,-0.2,·,1.1
COc1ccc(C2=NOC(C(=O)NCc3ccc(F)cc3)C2)cc1OC (stereo not drawn),0.2,12.3,8.7*
COC(=O)C(=Cc1ccncc1)c1cccc2ccccc12,-0.3,-4.6,-0.8
O=C(NCCc1ccccc1)C1CCN(C2CCN(Cc3ccco3)CC2)CC1,0.3,-2.6,2.6

# Compound activity (PubChem)
